Screens from PubChem.
Cav3 T inh: blocks human Cav3.2 T-type calcium channel; AID 449739; actives 4% (n = 100,000); B-score at 10 µM; Cav3.2-expressing cells, Fluo-4 calcium fluorescence FDSS; stronger effect = lower value; O95180;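 active = single-dose well whose peak fluorescence ratio is a statistical outlier from its plate by either plate-standardised score or position-corrected B-score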
CYP2C19 activ: increases human CYP2C19 enzyme activity | activation factor at 5 µM | recombinant CYP2C19, luciferin-H EGE luminescence; stronger effect = higher value; 0 = fully inhibited enzyme, 1 = untreated enzyme | AID 1025 | P33261 | 96,000 tested, under 10 active;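 active = activation factor of at least 2 at 5 µM in the primary screen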
Target sequence (P33261 whole entry, looked up): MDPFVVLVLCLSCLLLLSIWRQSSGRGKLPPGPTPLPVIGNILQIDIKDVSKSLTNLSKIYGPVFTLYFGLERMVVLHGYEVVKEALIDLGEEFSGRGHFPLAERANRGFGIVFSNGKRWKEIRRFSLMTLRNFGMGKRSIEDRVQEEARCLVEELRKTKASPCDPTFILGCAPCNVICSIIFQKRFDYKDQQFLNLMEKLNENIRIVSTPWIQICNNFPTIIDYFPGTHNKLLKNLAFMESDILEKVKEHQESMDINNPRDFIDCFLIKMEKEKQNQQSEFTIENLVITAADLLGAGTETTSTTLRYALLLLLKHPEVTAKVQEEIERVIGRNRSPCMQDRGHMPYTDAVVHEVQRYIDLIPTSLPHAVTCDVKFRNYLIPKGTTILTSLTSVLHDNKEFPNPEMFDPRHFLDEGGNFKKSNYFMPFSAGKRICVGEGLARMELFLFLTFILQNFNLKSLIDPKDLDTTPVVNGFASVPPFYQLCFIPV
CYP2C9 inhib: human CYP2C9 inhibition | P11712 | CYP2C9 Supersomes, luciferin-H conversion, luminescence | inhibition, % at 5 µM | actives 20% (n = 96,000) | AID 777;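 active = blocking of liver enzyme CYP2C9 beyond about 50% at 5 µM, limit read from the data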
CYP2C19 inhib: inhibitors of human CYP2C19 | inhibition, % at 5 µM | actives 21% (n = 96,000) | CYP2C19 Supersomes, luciferin-H EGE luminescence, 30 min | P33261 | AID 778;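 active = CYP2C19 inhibition above a set limit at 5 µM in the primary screen, cut at about 50% in these data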
CYP2C9 activ: CYP2C9 (human) activation; P11712; recombinant CYP2C9, luciferin-H conversion, luminescence; stronger effect = higher value; factor 1 = untreated enzyme, 0 = blocked; activation factor at 5 µM; actives 1.4% (n = 96,000); AID 1024;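 active = activation factor of 2 or more for CYP2C9 at a 5 µM dose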
Hits are given with their value. Only some compounds are listed: those with a hit (about 27% of all), similar ones and a draw of the others.

What do the screens show for `C/C(=N\NC(=O)c1nn(C)cc1Br)c1cccc(NC(=O)C2CCCC2)c1`?
Cav3 T inh: inactive; CYP2C19 activ: inactive; CYP2C9 inhib: inactive; CYP2C19 inhib: inactive; CYP2C9 activ: inactive

What do the screens show for `CCOc1cc(CNn2cnnc2)ccc1OCC(=O)NC1CCCCC1`?
Cav3 T inh: inactive; CYP2C19 activ: inactive; CYP2C9 inhib: 65; CYP2C19 inhib: inactive; CYP2C9 activ: inactive

How did CCOC(=O)CSc1nc2c(cnn2-c2ccc(C)cc2)c(=O)[nH]1 do in these assays?
Cav3 T inh: inactive; CYP2C19 activ: inactive; CYP2C9 inhib: inactive; CYP2C19 inhib: inactive; CYP2C9 activ: inactive

Results for Cc1cc(C(F)F)n2ncc(C(=O)NCc3ccccc3)c2n1 ?
Cav3 T inh: inactive; CYP2C19 activ: inactive; CYP2C9 inhib: inactive; CYP2C19 inhib: 60; CYP2C9 activ: inactive

How did Cc1cnc(C(=O)OCC(=O)c2csc(N3CCCCC3)n2)cn1 do in these assays?
Cav3 T inh: inactive; CYP2C19 activ: inactive; CYP2C9 inhib: inactive; CYP2C19 inhib: inactive; CYP2C9 activ: inactive

Results for Cc1ccc(-n2c(Cc3cccn3C)nnc2SCC(=O)NCc2ccc3c(c2)OCO3)cc1 ?
Cav3 T inh: -5; CYP2C19 activ: inactive; CYP2C9 inhib: 84; CYP2C19 inhib: 57; CYP2C9 activ: inactive

What do the screens show for `CCN(CC)CCCN1C=C2C(=O)C(C)(OC(=O)C3CCCC3)C(=O)C=C2C=C1c1ccsc1` (stereo not given)?
Cav3 T inh: inactive

What do the screens show for `Cc1ccc(Cl)cc1NC(=O)CC(O)(C(F)(F)F)C(F)(F)F`?
Cav3 T inh: -2.7; CYP2C19 activ: inactive; CYP2C9 inhib: inactive; CYP2C19 inhib: 75; CYP2C9 activ: inactive

What do the screens show for `Cc1ccc(Cn2nc(C)c3cc(C(=O)OCC(N)=O)sc32)cc1`?
Cav3 T inh: inactive; CYP2C19 activ: inactive; CYP2C9 inhib: inactive; CYP2C19 inhib: inactive; CYP2C9 activ: inactive

What do the screens show for `Cc1cc(C(=O)CSc2nnnn2C)c(C)n1-c1cccc(F)c1`?
Cav3 T inh: inactive; CYP2C19 activ: inactive; CYP2C9 inhib: inactive; CYP2C19 inhib: 95; CYP2C9 activ: inactive

How did COc1ccc(C(C(=O)Nc2ccc(F)cc2)N(C(=O)Cn2nnc3ccccc32)C2CC2)cc1 (stereo not given) do in these assays?
CYP2C19 activ: inactive; CYP2C9 inhib: inactive; CYP2C19 inhib: inactive; CYP2C9 activ: inactive

What do the screens show for `Cc1ccc(-n2nnnc2SCc2nnc(-c3ccccc3Br)o2)c(C)c1`?
Cav3 T inh: inactive; CYP2C19 activ: inactive; CYP2C9 inhib: 56; CYP2C19 inhib: 66; CYP2C9 activ: inactive

How did COc1ccc(NC(=O)N2CCCC2)cc1OC do in these assays?
Cav3 T inh: inactive; CYP2C19 activ: inactive; CYP2C9 inhib: inactive; CYP2C19 inhib: inactive; CYP2C9 activ: inactive

How did CN(C)c1ccc(C(=O)c2ccc(N(C)C)c(N)c2)cc1N do in these assays?
CYP2C19 activ: inactive; CYP2C9 inhib: inactive; CYP2C19 inhib: 81; CYP2C9 activ: inactive

What do the screens show for `C=CCSc1nnc(-c2nnc(SCC=C)n2-c2ccccc2)n1-c1ccccc1`?
Cav3 T inh: inactive; CYP2C19 activ: inactive; CYP2C9 inhib: inactive; CYP2C19 inhib: inactive; CYP2C9 activ: inactive

Results for Cc1sc(NC(=O)c2ccco2)c(C(c2cccnc2)N2CCC(C)CC2)c1C (stereo not given) ?
Cav3 T inh: inactive; CYP2C19 activ: inactive; CYP2C9 inhib: 76; CYP2C19 inhib: 88; CYP2C9 activ: inactive

What do the screens show for `Cc1cc(N(C)C)nc(SC(C)C)n1`?
Cav3 T inh: inactive; CYP2C19 activ: inactive; CYP2C9 inhib: inactive; CYP2C19 inhib: inactive; CYP2C9 activ: inactive

What do the screens show for `CCOc1ncccc1C(=O)OCC(=O)N1CCN(S(=O)(=O)c2ccc(Cl)cc2)CC1`?
Cav3 T inh: inactive; CYP2C19 activ: inactive; CYP2C9 inhib: inactive; CYP2C19 inhib: inactive; CYP2C9 activ: inactive

What do the screens show for `O=C(c1n[nH]c2ccccc12)N1CCN(S(=O)(=O)c2ccc3ccccc3c2)CC1`?
Cav3 T inh: inactive; CYP2C19 activ: inactive; CYP2C9 inhib: 55.6; CYP2C19 inhib: inactive; CYP2C9 activ: inactive

What do the screens show for `Nc1cc(C(=O)OCC(=O)NCC2CCCO2)ccc1Cl` (stereo not given)?
Cav3 T inh: inactive; CYP2C19 activ: inactive; CYP2C9 inhib: inactive; CYP2C19 inhib: 56; CYP2C9 activ: inactive

What do the screens show for `O=C1c2ccccc2C(=O)N1CCSc1nnc(-c2ccco2)n1Cc1ccccc1`?
Cav3 T inh: inactive; CYP2C19 activ: inactive; CYP2C9 inhib: 65; CYP2C19 inhib: 97; CYP2C9 activ: inactive

Results for COc1ccc2cc3cc(C(=O)NCc4ccc5c(c4)OCO5)oc3nc2c1 ?
Cav3 T inh: inactive; CYP2C19 activ: inactive; CYP2C9 inhib: 64; CYP2C19 inhib: inactive; CYP2C9 activ: inactive
